BCR signal inh = blocks chronic active B-cell receptor signaling. ABC-DLBCL IkBa-CBG/CBR reporter, luminescence ratio, 4 h. AID 493014. Potency, µM (top dose mostly 46.1 µM), for the others: at the top dose activity change, negative = inhibition, hits mostly inhibitors. 340,000 tested, 0.05% active; active = well fitted inhibition curve with a large enough effect in the signal ratio, with a control signal flat, not every such curve was filed as active; inconclusive = small, poorly fitted or top-dose-only effect, or effect the other way, or a change in a side signal; the % refers to the signal ratio;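 note: potency is the fitted concentration of half-maximal effect; plate controls were basal doxycycline-induced cells for no effect and cells given 10 µM MG132 for full effect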
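TMD8 human ABC-DLBCL cells with doxycycline-inducible IκBα–green luciferase fusion and unfused red luciferase, in 0.5% FBS medium; compounds up to 46 uM, 4 h at 37C. Green/red luminescence ratio, filter-overlap corrected, fitted to concentration-response curves.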
RORgamma inh = blocks mouse ROR gamma transcriptional activity. Drosophila S2 Gal4-RORgamma UAS-luciferase reporter, 20 h. 310,000 tested, 5.4% active. Potency, µM (doses to about 53.6 µM), for inactives: at the top dose activity change, negative = inhibition, hits mostly inhibitors. P51450. AID 2551; note: potency is the fitted concentration of half-maximal effect; % is set by controls: 0 for no effect and ±100 for the full control effect; nearly all actives have a fitted effect of over 60% in size
Target sequence (P51450 whole entry, looked up, the tested form may be a part): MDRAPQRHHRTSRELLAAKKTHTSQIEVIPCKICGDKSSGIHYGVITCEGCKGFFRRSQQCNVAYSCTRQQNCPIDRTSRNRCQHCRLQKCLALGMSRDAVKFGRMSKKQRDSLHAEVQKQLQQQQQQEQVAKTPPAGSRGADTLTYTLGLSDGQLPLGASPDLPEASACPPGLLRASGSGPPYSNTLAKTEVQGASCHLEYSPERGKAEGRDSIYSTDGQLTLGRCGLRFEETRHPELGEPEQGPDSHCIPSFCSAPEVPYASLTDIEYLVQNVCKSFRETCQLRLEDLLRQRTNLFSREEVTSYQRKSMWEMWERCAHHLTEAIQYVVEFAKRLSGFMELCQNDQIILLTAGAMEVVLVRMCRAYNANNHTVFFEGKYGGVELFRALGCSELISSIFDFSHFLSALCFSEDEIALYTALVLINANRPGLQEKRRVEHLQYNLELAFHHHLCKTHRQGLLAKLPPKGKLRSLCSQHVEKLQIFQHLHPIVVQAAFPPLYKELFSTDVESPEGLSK
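Compounds are pin-transferred onto Drosophila Schneider cells expressing a copper-inducible Gal4–ROR gamma transactivation domain fusion. After 1 hr, copper sulfate is added to 700 uM final; luciferase is read 20 hr later.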
Giardia kill = Giardia lamblia killing; Giardia lamblia trophozoite viability; activity change, % at 7.66 µM, hits read low; 340,000 tested, 0.15% active; AID 540267; in the data active = activity change below about -80%; inconclusive = between about -30% and that limit;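 note: parasites exposed to compound for two days anaerobically before the ATP read; % is set by controls: 0 for no effect and ±100 for the full control effect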
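ATP-content bioluminescence gauges trophozoite survival. Cells (100/well) receive compound and incubate anaerobically for 48 hrs at 37 deg C; detection reagent follows for 15-30 min at room temperature.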
Gal4-VP16 FLuc = Gal4-VP16 reporter inhibition counter-screen. 310,000 tested, 3.5% active. AID 2546. Potency, µM (highest dose often 53.6 µM), without a hit: at the highest dose activity, negative = inhibition, actives largely listed as inhibitors. Drosophila S2 Gal4-VP16 UAS-luciferase, luminescence, 20 h;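 note: Gal4-VP16 expression switched on by copper sulfate through the metallothionein promoter; potency is the fitted concentration of half-maximal effect; % is set by controls: 0 for no effect and ±100 for the full control effect; nearly all actives have a fitted effect of over 50% in size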
SW480 rerep = induces DNA re-replication in SW480 colon adenocarcinoma cells; SW480 DNA re-replication, Hoechst DNA content imaging, 48 h; Potency, µM (series often up to 46.1 µM), for the others: at the highest dose re-replication activation, hits mostly activators; 340,000 tested, 1.8% active; note: potency is the fitted concentration of half-maximal effect; % of control where 0% means no effect; nearly all actives have a fitted effect of over 55% in size
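Cells (250 per well) received 23 nL compound or DMSO by pin tool and were kept 48 hr at 37 C, 5% CO2. Nuclei were then stained with Hoechst for 40 min and scanned for DNA content.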
MCF10A rereplic = induces DNA re-replication in MCF 10a normal breast cells | Potency, µM (series often up to 46.1 µM), inactives show top-dose activity, positive = re-replication, most hits filed as activators | 350,000 tested, 2.9% active | AID 624296 | MCF 10A DNA re-replication, Hoechst nuclear intensity, 48 h; note: potency is the fitted concentration of half-maximal effect; % of control where 0% means no effect; nearly all actives have a fitted effect of over 50% in size
Starred values were filed as active, the others as inactive; ? = inconclusive; . = no result given; ! = not confirmed by another sample; [ ] = remark or other dose. Shown are actives, neighbours in structure and some others; about 8.3% of the full set was active somewhere. Unless noted, calls come from the whole dose curve; as a rule, active = well fitted curve in the direction sought with a large enough effect; inconclusive = small, poorly fitted or top-dose-only effect, or another doubt; inactive = no such curve, though single readings can be large; an effect the other way counts as inactive or inconclusive.

SMILES | BCR signal inh | RORgamma inh | Giardia kill | Gal4-VP16 FLuc | SW480 rerep | MCF10A rereplic
Cc1ccc(NC(=S)N2CCN(c3ccccc3F)CC2)c(C)c1 | -8% | 8.9µM* | 25 | 7.1µM* | -1% | 0%
O=c1[nH]cc(N=Cc2cc(Cl)cc(Cl)c2O)c(=O)[nH]1 | 0% | 11µM* | -12 | 13µM* | -10% | 1%
O=C(NCCCNC(=O)c1ccc(Cl)cc1Cl)c1ccco1 | -16% | -3% | 2 | 1% | -5% | 2%
COc1ccc(S(=O)(=O)NCc2cccnc2)cc1C | 0% | 2%[1.91 µM] | -22 | -6% | -2% | ?
Cc1ccc(S(=O)(=O)NCC(c2ccco2)N2CCc3ccccc3C2)cc1 (configuration not stated) | 8% | . | 8 | . | 1% | 25%
Cc1ccc(S(=O)(=O)N(C)C)cc1NC(=S)N(CCC#N)Cc1cccnc1 | 9% | -28% | -17 | ? | -6% | 21%
Cc1nc(SCC(=O)NCC2CCCO2)c2cc(-c3ccccc3)sc2n1 (configuration not stated) | ? | . | 3 | . | -3% | 21µM*
COc1ccc(C(=O)N(C)Cc2cnn(Cc3ccccc3)c2)cc1S(=O)(=O)N1CCOCC1 | ? | . | -3 | . | 4.1µM* | 3.7µM*
COc1ccc2c(c1)Cc1sc(NC(=O)c3cccs3)nc1-2 | ? | 7.9µM* | -3 | ? | 1% | -180%[0.0737 µM]
CC(C)CC(=O)Nc1cc2nn(-c3ccccc3)nc2cc1Cl | ? | -22% | -13 | -2% | 6% | 7%
CC(NC(=O)c1ccccc1F)c1nnc(SCC(=O)NC2=NCCS2)n1C (configuration not stated) | -1% | -17% | 2 | -2% | -21% | -15%
COc1ccc(C(=O)Nc2nnc(C3=COCCO3)o2)cc1OC | 2% | 1.6µM* | 8 | 1.8µM* | -4% | 3%
Oc1ccc(Br)cc1-c1nc2cnccn2c1NC1CCCCC1 | ? | 13µM* | 4 | ? | ? | 8%
O=C(NCc1ccccc1)c1cc2ccc(O)cc2oc1=O | ? | 2.2µM* | -18 | 7.1µM* | 7.3µM* | 16µM*
COc1ccc(CCNS(=O)(=O)c2cc3c4c(c2)CCN4C(=O)CC3)cc1OC | 0% | . | -9 | . | 2% | 0%
S=c1nc(-c2ccccc2)[nH]n1-c1ccccc1 | -4% | 7.9µM* | -2 | 11µM* | 4% | -6%
Cn1c(=O)n(CCCOc2ccc(Cl)cc2)c2ccccc21 | ? | 2% | 25 | 3%[0.365 µM] | -6% | 7%
CCOc1cc(/C=N/Nc2cccc(C(=O)O)c2)ccc1OCC(=O)N1CCCCC1 | ? | -4% | 10 | -22% | -11% | -4%
Cc1cc(=O)[nH]c(N/N=C/c2ccc(Br)s2)n1 | -9% | ? | -23 | ? | -4% | -6%
COc1ccccc1Nc1nc(Cl)c(C=O)s1 | 3% | -19% | 23 | 9% | 0% | 21µM*
Fc1ccc(-c2nc3cnccn3c2NC2CCCC2)cc1 | 1% | 16% | 24 | 6% | -11% | 17%
Cc1cc(C(=O)N2CCCC(CO)(Cc3ccc(F)cc3)C2)c(C)o1 (configuration not stated) | -1% | 9% | -12 | -13% | ? | 23µM*
O=C(CC1C(=O)CCCC1=O)c1ccccc1 | ? | 10µM* | -6 | ? | ? | 15µM*
Cc1ccc(NS(=O)(=O)c2cc(-c3n[nH]c(=O)c4ccccc34)ccc2C)cc1 | ? | ? | 8 | -6% | 23µM* | ?
Cc1nc(SCc2ccccc2)[nH]c(=O)c1CC(=O)OCC(C)C | 2% | 7% | -18 | 2% | -2% | -17%
SMILES | BCR signal inh | RORgamma inh | Giardia kill | Gal4-VP16 FLuc | SW480 rerep | MCF10A rereplic
C#CCOc1c(Cl)cc(C2C3=C(CCCC3=O)N(CC(=O)O)C3=C2C(=O)CCC3)cc1OC | 1% | 0% | 6 | -1% | -101%[1.84 µM] | 21µM*
CCNC(=S)N/N=C(\C)c1ccc(Cl)s1 | ? | 0.71µM* | -11 | 1.4µM* | 0% | 0%
COC(=O)C1CC(c2ccc(Cl)cc2)=NO1 (configuration not stated) | 14% | 5% | -8 | 1% | -1% | 0%
COc1cc(N=c2ssnc2Cl)c(OC)cc1Cl | ? | ? | -8 | 25µM* | ? | 21µM*!
Brc1ccc(CSc2nnc(-c3ccccn3)n2Cc2ccco2)cc1 | ? | ? | -2 | ? | ? | ?
Clc1ccc(-c2c[n+](Cc3ccc(Br)cc3)c3n2CCCCC3)cc1 | 0% | ? | -3 | 11µM* | 3% | 14%
COc1cc(/C=C/C(=O)c2ccc3c(c2)OCO3)cc(Cl)c1O | ? | -18% | -21 | -3% | ? | 9.2µM*
CC1=NN(C(=O)c2c(Br)cnn2C)C(O)(C(F)(F)F)C1 (configuration not stated) | ? | 5.6µM* | 25 | 7.9µM* | -3% | -10%
CCOC(=O)C1CN(S(=O)(=O)c2cccs2)c2ccc(CC(=O)OC)cc2O1 (configuration not stated) | 9% | -17% | 3 | 4% | -5% | 0%
O=C(/C=C/c1ccccc1)c1cc(Br)ccc(=O)c1O | ? | ? | -12 | ? | ? | ?
COC(=O)NNC(=O)c1ccc(Cl)cc1Cl | 1% | -7% | -8 | 0% | -2% | ?
O=C(N/N=C/c1cccs1)c1cc(C2CC2)nc2ccccc12 | 0% | 10µM* | -7 | 18µM* | 18µM* | 8.2µM*
O=S(=O)(/N=C/c1ccccc1O)c1cccs1 | 5% | -1% | -10 | -4% | -4% | -1%
CCCCCCCCCNC(=O)[C@H](NC(=O)COc1ccccc1)[C@@H]1NC(C(=O)OC)C(C)(C)S1 (some centres not stated) | . | . | 4 | . | -35% | 6.5µM*
COc1ccccc1/C=C/C(=O)c1ccccc1 | ? | ? | -29 | 0% | ? | 26µM*
COc1ccc(S(=O)(=O)N2CCC(C(=O)NCC3CCCCC3)CC2)cc1 | -1% | 5% | 7 | 15% | -2% | -9%
O=C(NC(Nc1ncc(S(=O)(=O)c2ccc([N+](=O)[O-])cc2)s1)(C(F)(F)F)C(F)(F)F)c1ccc(Cl)cc1 | ? | ? | -4 | 11µM* | ? | 9.2µM*
NC(=O)C1CCN(C(=O)c2ccc3c(=O)n(Cc4ccco4)c(SCC(=O)c4ccc(F)cc4)nc3c2)CC1 | -1% | 13% | . | 3% | . | .

High-throughput results deposited in PubChem BioAssay by National Center for Advancing Translational Sciences (NCATS).
